Where “and” joins values, the source holds several entries; their conditions need not be identical. Equal entries are not always repeated. About 83,000 compounds went through this panel and 20% of them were active in at least one assay; those are over-represented in the sample as a whole.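 48-hour exposure, single concentration, 96-well plates; percent growth endpoint where 0 means no net growth. Active: below 10.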 Calls of active or inactive are those of the source.

One assay deals with UACC-62 melanoma. As to the kind of experiment: NCI-60 one-dose screen, 48 h (100 = growth as untreated, 0 = no growth, -100 = all killed). The settings on record: 10 µM. As to the method: Growth inhibition of the UACC-62 human tumor cell line is measured as a screen for anti-cancer activity. Cells are grown in 96 well plates and exposed to the test compound for 48 hours. Compounds are tested at a single concentration, which is 10^-5 M for most compounds. The reported endpoint is percent growth (GI% or GIPRCNT), where numbers from 0 - 100% represent growth inhibition, and numbers from -100% - 0 represent cell death. For example, a value of 40 represents 60% growth inhibition. A value of 0 means no net growth occurred over the course of the experiment. A value of -40 indicates 40% of cells at the beginning of the experiment died by the end of the experiment. A value of -100 means all cells are dead at the end of the experiment.
NCI-60 Human Tumor Cell Lines Screen was performed using the standard one-dose NCI protocol, which is described in more detail at https://dtp.cancer.gov/discovery_development/nci-60/default.htm.
Compounds with GIPRCNT values below 10 were considered active. Activity score was based on GIPRCNT using the following formula: […]
Score is 0 for GIPRCNT values of 100 or above, 50 for GIPRCNT values of 0, and 100 for GIPRCNT values of -100.
`CS/C(=C\c1ccc(C(=O)c2ccc(C)cc2)n1C)S(C)=O` (stereo not given): the growth is 83.3% (inactive). Take `S=c1nc[nH]c2nc[nH]c12`: the growth is 15.8% (inactive). Still for that read-out and setting: for `O=c1ccn2c(n1)OC1CC2OC1COC(c1ccccc1)(c1ccccc1)c1ccccc1` (stereo not given) the value was 103% (inactive).

The same assay, now with this note: 10 µM unless noted.
`S=c1ccc2ccccc2[nH]1`: the growth was 100% (inactive) and 97.8% (inactive). `Cc1c(O)nc(N)[nH]c1=O`: the growth is 100% (inactive). As for `COc1ccc2oc3cc(NCCN(C)C)ccc3c(=O)c2c1`, the growth is 100% (inactive) and 101% (inactive).

Take `CN(C)C(=S)N(C)C`: the growth is 108% (inactive). The same measure, in the same setting: with `Oc1cccnc1CN1CCOCC1` the figure was 101% (inactive) and 94.5% (inactive); with `CC(CN(C)C)CN1c2ccccc2Sc2ccccc21` (stereo not given), 92.8% (inactive) and 65.9% (inactive).

With `CCOC(=O)C1=CC(=O)CC(C)(C)O1`, the growth is 104% (inactive) and 106% (inactive). Still for that read-out and setting: with `C(=N\OCCc1ccccc1)/c1ccccn1` the figure was 110% (inactive) and 107% (inactive); with `COC(=O)c1nc(=S)[nH]c(C(=O)OC)c1C(=O)c1ccccc1`, 92.6% (inactive). On to `O=C(O)/C=C/C=C/c1ccccc1`, for which the growth was 96.1% (inactive) and 102% (inactive). Consider `O=C1C=CC[C@H](/C=C/c2ccccc2)O1`, for which the growth was 81.7% (inactive) and 6.21% (active). On the same count and under the same terms, with `Cc1c(Cl)cc(Cl)c(N)c1Cl` the figure was 105% (inactive); with `CNc1ccc(Cl)cc1S(=O)(=O)c1ccccc1[N+](=O)[O-]`, 60.9% (inactive) and 69.8% (inactive); with `CCCC(=O)OCC(COC(=O)CCC)OC(=O)CCC`, 89.9% (inactive). Still for that read-out and setting: with `COc1cc2c(cc1O)C(=O)CCCC2` the figure was 106% (inactive); with `CCc1ccc(OC(=O)CCl)cc1`, 106% (inactive); with `CC(C)(C)OC(=O)NCCc1ccc(N)cc1`, 100% (inactive). Still for that read-out and setting: with `O=c1[nH]nnc2cc(Cl)ccc12` the figure was 99.8% (inactive) and 101% (inactive); with `C(#CCN1CCOCC1)CCCN1CCOCC1`, 96.3% (inactive) and 96.5% (inactive). On to `COc1ccc(C(=O)C(O)c2ccc(OC)cc2)cc1` (stereo not given), for which the growth is 100% (inactive) and 105% (inactive). Same read-out and setting: for `CN(C)c1ccc(C(=N)c2ccc(N(C)C)cc2)cc1` the value was 31.4% (inactive) and 31.8% (inactive); for `Oc1ccc(O)c(-c2ccccc2)c1`, 71.3% (inactive). Still for that read-out and setting: with `Cc1ccc(S(=O)(=O)n2ccnc2)cc1` the figure was 92.7% (inactive). In the case of `O=C(c1ccncc1)c1c(Cc2ccccc2)ccc2ccccc12`, the growth was 66.3% (inactive).

As for `Clc1ccc2c(c1)N(C1CCCN(Cc3ccccc3)C1)c1ccccc1S2` (stereo not given), the growth was 44% (inactive). The same measure, in the same setting: for `Cc1cc(Cl)nc(Nc2ccccc2)n1` the value was 90.2% (inactive). As to `O=c1[nH]c(=O)c2[nH]c(=O)[nH]c2[nH]1`, the growth was 99.8% (inactive).

Take `N#Cc1c(N)nc2c(c(-c3ccc(Cl)cc3)nn2-c2ccccc2)c1C#N`: the growth was 97.9% [100 µM] (inactive).

Regarding `COc1ccc(S(=O)(=O)c2ccc(F)cc2)cc1`, the growth was 93.9% (inactive). Same read-out and setting: for `OCCCc1ccccc1` the value was 96.2% (inactive); for `Cc1cc(NC(=O)NC(=O)c2ccccc2N(C)C)ccc1Oc1ncc(Br)cn1`, 30.4% (inactive) and 37% (inactive). On the same count and under the same terms, for `c1ccc2c[n+](Cc3ccc4ccccc4n3)ccc2c1` the value was 90% (inactive); for `CC(C)(C)OC(=O)CC1(O)CCCCC1`, 103% (inactive).

The assay is the same for the next values; noted with them: 50 µM.
As to `S=c1nc[nH]c2nc[nH]c12`, the growth is 19.8% (inactive).

Staying with this assay, now noted: 100 µM.
On to `CS/C(=C\c1ccc(C(=O)c2ccc(C)cc2)n1C)S(C)=O` (stereo not given), for which the growth is 61.4% (inactive).

For the compound `O=c1ccn2c(n1)OC1CC2OC1COC(c1ccccc1)(c1ccccc1)c1ccccc1` (stereo not given), the growth is 44.5% (inactive).

The same assay, now with this note: 750 µM.
Consider `S=c1nc[nH]c2nc[nH]c12`, for which the growth is 15.6% (inactive) and 1.72% (active).

(Values after PubChem BioAssay (NCI).)
